ATXN2 expr inh – Primary qHTS for Inhibitors of ATXN expression. hit rate 0.72% among 360,000. HEK-293 ATXN2-luciferase reporter, luminescence, 24 h. Potency, µM (doses to about 57 µM), most hits filed as inhibitors; further: nearly all actives have a fitted effect of over 55% in size
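qHTS (up to 57 uM final) was run with 24 h compound exposure of reporter cells at 37 °C. Each well was multiplexed: SteadyGlo luminescence measured ATXN2-luciferase expression after a fluorogenic Gly-Phe-AFC viability readout (25 uM final).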
ATXN viability – Viability Counterscreen for Primary qHTS for Inhibitors of ATXN expression | S2 cells (HEK-293 line with an ATXN2-luciferase reporter) viability, CellTiter-Fluor protease fluorescence, 24 h | Potency, µM (series often up to 56.7 µM), most hits filed as cytotoxic | AID 651635, 2014 | hit rate 0.49% among 400,000; further: nearly all actives have a fitted effect of over 40% in size
TGFb SMAD3 inh – qHTS for Inhibitors of TGF-b | HepG2 CAGA-GFP TGF-b/SMAD3 reporter, GFP fluorescence, 18 h; TGF-beta stimulated, 500 pg/mL final | Potency, µM (top dose mostly 46.1 µM), actives largely listed as inhibitors | hit rate 1.2% among 410,000; further: nearly all actives have a fitted effect of over 65% in size
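HEPG2 CAGA-GFP cells (1000/well, DMEM with 1% FBS) were pre-incubated 2 h at 37 degrees C, given compound by pin tool, then stimulated with TGF-beta at 500 pg/mL final for 18 h before per-cell GFP fluorescence imaging.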
KB-3-1 tox – qHTS assay for MDR1-selective chemotherapeutics: Primary screen using the parental adenocarcinoma cell KB-3-1. KB-3-1 viability, CellTiter-Glo ATP luminescence, 72 h. Potency, µM (series often up to 46.1 µM), actives largely listed as cytotoxic. hit rate 1.4% among 400,000; further: nearly all actives have a fitted effect of over 60% in size
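72 h, 37 °C compound treatment of KB-3-1 parental cells; CellTiter-Glo added, 10 min, luminescence read. Data corrected against DMSO-only plates and normalized before curve fitting.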
HepG2 viability – qHTS for Inhibitors of TGF-b: Cytotox Counterscreen | HepG2 CAGA-GFP viability, ATP luminescence, 18 h | Potency, µM (top dose mostly 46.1 µM), hits mostly cytotoxic | hit rate 0.76% among 410,000
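CellTiter-Glo luminescence gave cytotoxicity after 18 hours at 37 degrees C. The cells were HepG2 CAGA-GFP in 1% FBS DMEM, stimulated with 500 pg/mL TGF-beta after compound addition. %Activity was normalised to no-cell wells (complete cell-killing) and DMSO (no toxicity), and curves were fitted and classified.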
KB-V1 cytotox – qHTS assay for MDR1-selective chemotherapeutics: Primary screen using the drug-selected MDR subline cells KB-V1; hit rate 3.4% among 400,000; AID 1347076, 2019; Potency, µM (titrated, usually from 46.1 µM), most hits filed as cytotoxic; KB-V1 MDR cells viability, CellTiter-Glo, 72 h; further: nearly all actives have a fitted effect of over 60% in size
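Potencies derive from concentration-effect curves fitted to normalized luminescence (CellTiter-Glo) of KB-V1 cells treated for 72 h at 37 degrees C in phenol-red-free DMEM containing 10% FBS.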
Of the large screens only hits and unclear results are named; the others gave an inactive call. An excerpt weighted towards active compounds, which were near 5.9% of everything screened. The call rests on the fitted dose curve; in most records, active means well fitted curve in the direction sought with a large enough effect; inconclusive means small, poorly fitted or top-dose-only effect, or another doubt; inactive means no such curve, though single readings can be large; an effect the other way counts as inactive or inconclusive.

Cc1cccc(OCCNC(=O)c2ccc(Cl)c(S(=O)(=O)NCc3cccnc3)c2)c1	TGFb SMAD3 inh inconclusive, KB-3-1 tox 1.5µM, KB-V1 cytotox inconclusive
CC#Cc1cc2c(cc1O)CCC1C2CCC2(C)C(O)CCC12 (stereo not given)	ATXN viability inconclusive, TGFb SMAD3 inh inconclusive, KB-3-1 tox 2.6µM, KB-V1 cytotox inconclusive
C/C(=N\NC(=O)c1ccn(C)n1)c1ccc(NC(=O)C2CCC2)cc1	KB-3-1 tox inconclusive
CC(=O)N1N=C(c2ccc3nccnc3c2)CC1c1ccccc1 (stereo not given)	none
CCN(CC)c1ccc(/C=N/NC(=O)c2ccco2)cc1	ATXN viability inconclusive, TGFb SMAD3 inh inconclusive, KB-3-1 tox 3.7µM
Fc1ccc(Cn2c(-c3cccc(Br)c3)nc3ccccc32)cc1	TGFb SMAD3 inh inconclusive (no result: ATXN2 expr inh, ATXN viability, KB-3-1 tox, KB-V1 cytotox)
COc1ccc(N(CC(=O)N2CCc3ccccc32)S(=O)(=O)c2c(C)noc2C)cc1	KB-3-1 tox inconclusive, KB-V1 cytotox 10µM
CN(CC(=O)Nc1ccc(F)c(F)c1F)C(=O)CC1CCCCC1	TGFb SMAD3 inh inconclusive, KB-V1 cytotox 15µM
COc1ccccc1-c1ccnc(-n2ncc(C(=O)NCCc3ccccn3)c2C)n1	none (no result: ATXN2 expr inh, TGFb SMAD3 inh, KB-3-1 tox, HepG2 viability, KB-V1 cytotox)
Cc1cccc(N(CC(=O)NCc2ccccc2)S(C)(=O)=O)c1C	none
Cc1ccc(C(=O)N/C(=C\c2ccc(Br)cc2)c2nc(=S)[nH][nH]2)cc1	ATXN2 expr inh inconclusive, TGFb SMAD3 inh inconclusive, HepG2 viability 13µM (no result: ATXN viability)
CC(C)CN(C)Cc1c(C(=O)N2CCc3ccccc3C2)nc2ccc(Cl)cn12	KB-3-1 tox inconclusive, KB-V1 cytotox 16.4µM
COc1ccc(C(=O)OCc2cc(C)ccc2C)cc1S(=O)(=O)N1CCCC1	KB-V1 cytotox 5.2µM
CC(NC(=O)c1cccc(Cn2cc([N+](=O)[O-])cn2)c1)c1ccc(C(C)(C)C)cc1 (stereo not given)	KB-V1 cytotox 21µM
O=C(CCCc1nc2ccccc2s1)N1CCN(S(=O)(=O)c2cccs2)CC1	KB-V1 cytotox 23.1µM
CCN1CCN(CCCNC(=O)c2cc3c(s2)-c2ccccc2OC3)CC1	ATXN2 expr inh inconclusive, TGFb SMAD3 inh inconclusive, KB-V1 cytotox inconclusive
CCOc1ccc(N(CC(=O)Nc2ccccc2C)S(=O)(=O)c2c(C)noc2C)cc1	TGFb SMAD3 inh inconclusive, KB-3-1 tox 5.8µM, KB-V1 cytotox inconclusive
Cc1ccc2c(c1)c(=O)c(C(=O)c1ccccc1)cn2Cc1ccccc1F	KB-3-1 tox inconclusive, KB-V1 cytotox inconclusive
C#CC[N+](C)(C)CC#Cc1ccccc1	KB-3-1 tox inconclusive
O=[N+]([O-])c1ccc(Cl)cc1C=NNc1ccccn1	ATXN viability inconclusive
COc1ccc(/C(O)=C/c2nc3ccc(C(=O)NCCc4cccc(C)c4)cc3[nH]c2=O)cc1OC	ATXN2 expr inh inconclusive, ATXN viability inconclusive, TGFb SMAD3 inh inconclusive, KB-3-1 tox 10µM
COc1ccc(OC)c(S(=O)(=O)CC(=O)c2cc3ccc(OC)cc3oc2=O)c1	none (no result: ATXN2 expr inh)
Cc1ccc(C#N)c(SCc2ccccc2F)n1	none
CC(OC(=O)c1ccc(F)cc1)C(=O)Nc1nc(-c2cccc([N+](=O)[O-])c2)cs1 (stereo not given)	KB-V1 cytotox 21µM
COc1cc(O)ccc1C1CC(=O)Nc2c1c(=O)nc(SCc1ccccc1C)n2C (stereo not given)	none
Cc1ccc2nc(-c3ccc(NC(=O)C(C)Sc4nncs4)cc3)sc2c1 (stereo not given)	KB-V1 cytotox 12µM (no result: ATXN2 expr inh)
CCOC(=O)c1cnc(SCC(=O)Nc2cc(OC)cc(OC)c2)nc1N	ATXN viability inconclusive, KB-3-1 tox inconclusive, KB-V1 cytotox 2.3µM
